According to the supplement of paper PMC6279402:
Counter-ions that a name gives are not always drawn. ± gives the standard deviation of the averaged measurements.

Test system: A549
Assay: relative viability (normalised to negative control = 1, bortezomib = 0) (fraction); higher = less cytotoxic
Conditions: inflammatory serum-free RHB-A with cytokines + LPS, 5 d + 24 h CellTiter-Blue
Description: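 A549 KRAS-mutant NSCLC cells, pre-treated 5 µM GSK126 or vehicle (DMSO), were seeded at 250 cells/well in 384-well plates in serum-free RHB-A medium with inflammatory cytokines/LPS and treated with Selleck kinase inhibitor and NCI oncology compounds at 30 or 300 nM in triplicate, refreshed at 48 h. Viability was read by CellTiter-Blue after 5 d plus 24 h and normalised per plate with cellHTS2 (mean of bortezomib positive control = 0, mean of negative control = 1).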

[1] = compound 30 nM, GSK126 pretreatment: 5 uM GSK126
[2] = compound 30 nM, GSK126 pretreatment: none (vehicle)
[3] = compound 300 nM, GSK126 pretreatment: 5 uM GSK126
[4] = compound 300 nM, GSK126 pretreatment: none (vehicle)

| SMILES | relative viability [1] | relative viability [2] | relative viability [3] | relative viability [4] |
| --- | --- | --- | --- | --- |
| Cc1c(N)nc([C@H](CC(N)=O)NC[C@H](N)C(N)=O)nc1C(=O)N[C@H](C(=O)N[C@H](C)[C@@H](O)[C@H](C)C(=O)N[C@H](C(=O)NCCc1nc(-c2nc(C(=O)NCCC[S+](C)C)cs2)cs1)[C@@H](C)O)[C@@H](OC1OC(CO)C(O)C(O)C1OC1OC(CO)C(O)C(OC(N)=O)C1O)c1cnc[nH]1 (stereo not given in full) [Bleomycin sulfate] | 0.821 ± 0.13 | 0.871 ± 0.061 | 0.739 ± 0.064 | 0.84 ± 0.069 |
| O=C(O)CCCc1ccc(N(CCCl)CCCl)cc1 [Chlorambucil] | 0.933 ± 0.1 | 0.844 ± 0.11 | 0.836 ± 0.13 | 0.845 ± 0.12 |
| O=P1(N(CCCl)CCCl)NCCCO1 (stereo not given) [Cyclophosphamide monohydrate; Cyclophosphamide] | 0.799 ± 0.035 | 0.813 ± 0.086 | 0.877 ± 0.031 | 0.941 ± 0.1 |
| N.N.[Cl][Pt][Cl] [Cisplatin] | 0.813 ± 0.035 | 0.812 ± 0.029 | 0.839 ± 0.099 | 0.875 ± 0.018 |
| C1CN1c1nc(N2CC2)nc(N2CC2)n1 [Triethylenemelamine] | 0.834 ± 0.081 | 0.834 ± 0.059 | 0.828 ± 0.012 | 0.918 ± 0.042 |
